# Experimental data: PMC5540273 (PLoS ONE, 2017)
# Several values for one entry are separate records, joined by “and”; a condition that tells them apart may be missing. Equal entries are not always repeated. Where two headings read alike, the source gives them in different places.
# Tests used:
# ABL2 = conditions: concentration: 1 μM, replicates: in singlicate, n = 1
# ACVR1B = conditions: concentration: 1 μM, replicates: in singlicate; n = 1
# ACVR1 = conditions: concentration: 1 μM, replicates: in singlicate; n = 1
# ACVR2A = conditions: concentration: 1 μM, replicates: in singlicate; n = 1
# ACVR2B = conditions: concentration: 1 μM, replicates: in singlicate; n = 1
# ACVRL1 = conditions: concentration: 1 μM, replicates: in singlicate; n = 1
# ADCK3 = test system: T1, ADCK3; conditions: concentration: 1 μM, replicates: in singlicate, n = 1
# T1 construct: gene CABC1
# ADCK4 = conditions: concentration: 1 μM, replicates: in singlicate, n = 1
# AKT1 = conditions: concentration: 1 μM, replicates: in singlicate; n = 1
# AKT2 = conditions: concentration: 1 μM, replicates: in singlicate, n = 1
# 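Further: KINOMEscan kinase panel screen.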
Compound,%Inh (ABL2),%Inh (ACVR1B),%Inh (ACVR1),%Inh (ACVR2A),%Inh (ACVR2B),%Inh (ACVRL1),%Inh (ADCK3),%Inh (ADCK4),%Inh (AKT1),%Inh (AKT2),%Inh (ABL2; 1 µM),%Inh (ADCK3; 1 µM),%Inh (ADCK4; 1 µM),%Inh (AKT2; 1 µM)
COc1ccc(Nc2nccc(N3CCC(NC(=O)c4cccc(NC(C)=O)c4)C3)n2)cc1 (stereo not shown) [GSK1379732],0%,0%,6%,0%,0%,2%,8%,36%,0%,14%,–,–,–,–
O=C(NCCCN1CCCC1=O)c1cnc(NCc2cc(Cl)ccc2Cl)nc1NC1CCNCC1,0%,0%,0%,0%,0%,0%,9%,0%,0%,0%,–,–,–,–
FC(F)(F)c1cc(Nc2nccc(-c3c(-c4ccc(Cl)cc4)nn4ncccc34)n2)ccc1Cl [GW829351],0%,0%,0%,0%,12%,0%,0%,27%,0%,0%,–,–,–,–
CS(=O)(=O)CCNCc1nc(-c2ccc3ncnc(Nc4ccc(OCc5cccc(F)c5)c(Cl)c4)c3c2)cs1.Cl [GW583340],0%,0%,0%,0%,0%,0%,1%,20%,0%,0%,–,–,–,–
Clc1cccc(-c2nc(Nc3ccncc3)c3ccccc3n2)c1 [GW873004],28%,72%,0%,25%,15%,9%,30%,20%,11%,0%,–,–,–,–
COC(=O)c1cccc(NC(=O)NCCNc2ccnc(Nc3ccc(F)cc3)n2)c1 [GSK1379883],1%,0%,6%,0%,0%,0%,15%,48%,0%,0%,–,–,–,–
Cl.Cn1ccc(-c2cccc(Nc3ccnc4cc(-c5nccs5)ccc34)c2)n1 [GW525701],10%,0%,3%,0%,0%,0%,6%,55%,0%,7%,–,–,–,–
COc1ccc(Nc2nccc(N3CCC(NC(=O)Nc4ccc5c(c4)OCO5)C3)n2)cc1 (stereo not shown) [GSK1379745],18%,0%,1%,0%,5%,0%,17%,41%,0%,7%,–,–,–,–
FC(F)(F)c1ccc(-c2nn3ncccc3c2-c2ccnc(Nc3cccc(C(F)(F)F)c3)n2)cc1 [GW828205],16%,24%,0%,6%,19%,10%,23%,0%,0%,0%,–,–,–,–
COC(=O)c1c(-c2ccccc2)c2cc(Cl)ccc2c(=O)n1Cc1ccc(S(C)(=O)=O)cc1,18%,0%,0%,0%,0%,0%,17%,0%,9%,3%,–,–,–,–
Cl.O=S(=O)(c1cccc(F)c1)c1ccc(Nc2ncnc3cc(Br)sc23)cc1Cl [GSK306886],0%,0%,18%,0%,0%,7%,11%,22%,0%,3%,–,–,–,–
CCC(CC)(CC)n1cnc2c(N)ncnc21 [SKF-97620],1%,10%,0%,0%,0%,0%,0%,9%,11%,0%,–,–,–,–
OCCOCCn1ccc2ncnc(Nc3ccc(Oc4cccc(Cl)c4)c(Cl)c3)c21,0%,0%,0%,8%,0%,0%,2%,0%,0%,0%,–,–,–,–
COc1ccc(-c2nc3n(c2-c2ccncc2)CCC3)cc1 [SKF-104493],–,19%,0%,0%,0%,0%,–,–,0%,–,5% and 0%,0% and 6%,12% and 6%,0% and 3%
CSc1nn2c(=O)cc(N3CCOCC3)nc2n1Cc1cccc(Cl)c1Cl [GSK2347225],14%,0%,18%,0%,12%,0%,18%,28%,0%,9%,–,–,–,–
Cc1cccc(-c2nc(Nc3ccc4[nH]nnc4c3)c3ccccc3n2)n1 [GW867587],0%,0%,0%,0%,0%,0%,0%,8%,5%,0%,–,–,–,–
COc1cc2ncnc(Nc3ccc(OCc4ccccc4Br)c(Cl)c3)c2cc1OC.Cl [GI261590],16%,0%,0%,0%,4%,0%,22%,37%,0%,5%,–,–,–,–

Compound,%Inh (ABL2),%Inh (ACVR1B),%Inh (ACVR1),%Inh (ACVR2A),%Inh (ACVR2B),%Inh (ACVRL1),%Inh (ADCK3),%Inh (ADCK4),%Inh (AKT1),%Inh (AKT2),%Inh (ABL2; 1 µM),%Inh (ADCK3; 1 µM),%Inh (ADCK4; 1 µM),%Inh (AKT2; 1 µM)
FC(F)(F)c1ccc(-c2cc(-c3c[nH]nc3-c3ccccn3)ccn2)cc1 [GW599550],16%,46%,16%,0%,34%,0%,9%,37%,0%,0%,–,–,–,–
COc1ccc(-c2oc3ncnc(N)c3c2-c2ccc(OC)cc2)cc1 [SB-589132],20%,0%,21%,0%,0%,12%,12%,55%,0%,0%,–,–,–,–
O=C(Nc1ccccc1)Nc1ccc(Oc2ccc3nccn3n2)cc1,27%,0%,5%,24%,9%,0%,15%,1%,13%,0%,–,–,–,–
Clc1cc(Nc2ncnc3cc[nH]c23)ccc1OCc1ccccn1,0%,28%,10%,0%,0%,5%,9%,3%,10%,19%,–,–,–,–
Fc1cccc(COc2ccc(Nc3ncnc4nn5ccccc5c34)cc2Cl)c1 [GW689066],1%,0%,0%,0%,0%,0%,5%,42%,0%,3%,–,–,–,–
COc1ccc(NC(=O)Nc2ccc(C)c(-c3ccc(C(=O)Nc4ccncc4)cc3)c2)cc1 [GSK1398475],12%,0%,43%,0%,0%,0%,19%,34%,0%,0%,–,–,–,–
Nc1n[nH]c2nnc(-c3ccccc3)cc12 [SB-517389],13%,0%,16%,0%,4%,0%,6%,16%,0%,13%,–,–,–,–
Cc1ccc(C)c(NC(=O)NCCNc2ccnc(Nc3ccc(F)cc3)n2)c1 [GSK1379878],0%,0%,0%,0%,0%,0%,0%,10%,0%,0%,–,–,–,–
CNc1nccc(-c2c(-c3ccc(F)cc3)ncn2C2CCN(C)CC2)n1 [SB-222903],0%,0%,0%,0%,0%,0%,0%,22%,0%,2%,–,–,–,–
O=C(c1ccc(-c2cc(-c3c[nH]nc3-c3ccccn3)ccn2)cc1)N1CCCC1 [GW792479],0%,77%,0%,11%,22%,0%,27%,0%,2%,0%,–,–,–,–
CCn1c(-c2ccncc2)nc2cnccc21 [SB-735216],0%,14%,40%,0%,4%,0%,15%,6%,0%,0%,–,–,–,–
Cl.c1ccc(Cn2ccc3cc(Nc4ncnc5ccccc45)ccc32)cc1 [GW275568],0%,0%,10%,2%,16%,0%,24%,4%,3%,12%,–,–,–,–
O=C(Nc1ccccc1F)NC1CCN(c2ccnc(Nc3ccc(F)cc3)n2)C1 (stereo not shown) [GSK1379722],9%,0%,25%,0%,0%,0%,20%,40%,0%,13%,–,–,–,–
Cn1ccc2ncnc(Oc3ccc(NC(=O)Nc4cccnc4)c(Cl)c3)c21,11%,0%,0%,0%,0%,0%,0%,0%,0%,8%,–,–,–,–
Cn1cc(-c2ccc3c(c2)CCN3C(=O)Cc2cccc(C(F)(F)F)c2)c2c(N)ncnc21 [GSK2606414],11%,0%,0%,0%,1%,4%,6%,0%,0%,18%,–,–,–,–
CC(C)(C)OC(=O)NC1CCCN(c2cc(-c3ccc4c(N)n[nH]c4c3)nc(N)n2)C1 (stereo not shown) [GSK2286096],6%,0%,0%,0%,0%,0%,8%,5%,0%,0%,–,–,–,–
CCc1nc(-c2cccc(N(C)S(=O)(=O)c3ccccc3)c2)c(-c2ccnc(Nc3ccc(N4CCN(C(C)=O)CC4)nc3)n2)s1 [GSK1645895],23%,0%,0%,0%,0%,0%,16%,19%,0%,0%,–,–,–,–
